# Dicer inh: blocks human Dicer maturation of pre-miR-21 | Q9UPY3 | cat-ELCCA pre-miR-21 Dicer processing, chemiluminescence; stronger effect = higher value | z-score at 25 µM | actives 6% (n = 47,000) | AID 1347074; in the data active means z-score above about 3, passing the limit was not always enough;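 further: plate controls were vehicle for no effect and no enzyme for full effect; higher signal means more uncleaved substrate so more Dicer inhibition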
# Target sequence (Q9UPY3 whole entry, looked up): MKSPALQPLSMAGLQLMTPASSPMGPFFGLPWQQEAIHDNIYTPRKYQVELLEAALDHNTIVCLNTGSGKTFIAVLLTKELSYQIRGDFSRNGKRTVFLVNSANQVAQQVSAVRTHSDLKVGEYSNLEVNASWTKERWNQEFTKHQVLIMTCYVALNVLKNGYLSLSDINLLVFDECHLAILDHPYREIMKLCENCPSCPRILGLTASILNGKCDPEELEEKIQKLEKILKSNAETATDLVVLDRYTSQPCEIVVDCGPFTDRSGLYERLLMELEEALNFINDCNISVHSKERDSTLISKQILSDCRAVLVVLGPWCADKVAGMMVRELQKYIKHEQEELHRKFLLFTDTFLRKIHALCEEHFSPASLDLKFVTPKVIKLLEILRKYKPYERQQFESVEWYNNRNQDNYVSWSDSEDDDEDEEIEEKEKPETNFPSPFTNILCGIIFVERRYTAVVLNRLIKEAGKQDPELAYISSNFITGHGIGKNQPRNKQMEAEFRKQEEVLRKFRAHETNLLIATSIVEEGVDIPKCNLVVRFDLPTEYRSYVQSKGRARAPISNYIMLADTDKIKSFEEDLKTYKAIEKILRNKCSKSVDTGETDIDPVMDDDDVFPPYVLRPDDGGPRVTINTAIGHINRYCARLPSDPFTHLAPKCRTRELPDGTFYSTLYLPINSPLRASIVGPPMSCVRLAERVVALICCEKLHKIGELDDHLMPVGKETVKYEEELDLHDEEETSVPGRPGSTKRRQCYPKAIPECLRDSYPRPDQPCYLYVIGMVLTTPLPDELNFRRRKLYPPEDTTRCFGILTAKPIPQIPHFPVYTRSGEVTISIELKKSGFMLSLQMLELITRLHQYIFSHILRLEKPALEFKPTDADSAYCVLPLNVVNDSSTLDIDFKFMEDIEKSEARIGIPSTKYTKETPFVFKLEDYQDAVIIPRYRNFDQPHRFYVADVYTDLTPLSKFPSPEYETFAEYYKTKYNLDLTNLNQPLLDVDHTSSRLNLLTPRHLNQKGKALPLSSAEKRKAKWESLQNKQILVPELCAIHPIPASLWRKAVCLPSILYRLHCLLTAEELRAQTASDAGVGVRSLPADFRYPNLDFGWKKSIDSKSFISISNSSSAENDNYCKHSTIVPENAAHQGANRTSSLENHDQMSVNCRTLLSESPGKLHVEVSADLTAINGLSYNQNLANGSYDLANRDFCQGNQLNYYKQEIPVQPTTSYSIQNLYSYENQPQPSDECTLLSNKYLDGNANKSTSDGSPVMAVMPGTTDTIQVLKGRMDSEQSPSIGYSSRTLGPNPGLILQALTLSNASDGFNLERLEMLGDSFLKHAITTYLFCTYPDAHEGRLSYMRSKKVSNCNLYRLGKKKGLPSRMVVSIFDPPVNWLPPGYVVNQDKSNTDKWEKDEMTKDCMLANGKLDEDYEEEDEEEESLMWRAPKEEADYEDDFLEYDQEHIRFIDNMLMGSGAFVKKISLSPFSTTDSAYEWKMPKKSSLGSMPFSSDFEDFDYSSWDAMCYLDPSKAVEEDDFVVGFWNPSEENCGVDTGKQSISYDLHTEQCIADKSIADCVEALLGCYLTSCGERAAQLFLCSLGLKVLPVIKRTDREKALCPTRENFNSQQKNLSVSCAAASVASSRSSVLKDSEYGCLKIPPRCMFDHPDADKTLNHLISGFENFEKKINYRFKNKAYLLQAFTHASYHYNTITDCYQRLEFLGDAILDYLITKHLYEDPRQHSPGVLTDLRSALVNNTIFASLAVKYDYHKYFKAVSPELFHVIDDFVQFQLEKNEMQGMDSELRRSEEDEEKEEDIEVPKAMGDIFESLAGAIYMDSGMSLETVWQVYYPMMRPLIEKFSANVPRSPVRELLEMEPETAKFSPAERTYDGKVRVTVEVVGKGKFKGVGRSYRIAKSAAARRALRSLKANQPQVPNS
# * = called active by the depositor. Only a selection was taken, and hits are over-represented in it overall.
SMILES,Dicer inh
CCCCN1Cc2c(n(CC(=O)Nc3ccc(F)cc3)c3cc(-c4ccccc4)nn3c2=O)C1=O,0.04
CCCc1c(C(=O)O)nnn1-c1nonc1N,0.95
Cc1ccc(N2C(=O)c3oc4ccccc4c(=O)c3C2c2ccc(Br)cc2)nc1 (stereo unspecified),2.7
Cc1ccc(/C(O)=C2/C(=O)C(=O)N(CC(C)O)C2c2cccc(O)c2)cc1 (stereo unspecified),6.1
FC(F)(F)Oc1ccc(NCn2nnc3ccccc32)cc1,3.6*
COCc1nnc(NC(=O)c2ccco2)s1,0.86
COc1ccc(CNc2nc3ccccc3n2C)cc1OC,1.8
CC1CCC2C(=O)N(c3ccc(N4C(=O)C5CCC(C)CC5C4=O)cc3)C(=O)C2C1 (stereo unspecified),2.8
Cc1oc2ccc(NS(=O)(=O)c3ccccc3)cc2c1C(=O)O,3.4*
NC(/C=C/c1cc(C(F)(F)F)cc(C(F)(F)F)c1)=N\OC(=O)/C=C/c1ccccc1,-0.65
Cc1cc(C(F)(F)F)nc2cc(-c3ccc(Cl)cc3)nn12,0.22
Nc1nc(Nc2ccc(F)cc2)sc1C(=O)c1ccccc1,4.2*
CCOC(=O)c1sc(SCc2ccccc2)c2c1CC(c1ccccc1)CC2=O (stereo unspecified),-0.11
CC1CC(C)CN(c2nc3nonc3nc2Nc2ccc3c(c2)OCO3)C1 (stereo unspecified),0.59
CC1(C)c2ccccc2N(CCC(N)=O)C12C=Cc1c(ccc3ccccc13)O2 (stereo unspecified),-0.13
CCCCCc1c(C)[nH]c(=S)[nH]c1=O,0.61
COC(=O)CSC1=C(C#N)C(=O)NC(c2ccc(O)cc2)S1 (stereo unspecified),0.33
COc1ccc(S(=O)(=O)N(C(=O)C(C)C)c2ccc3oc(=O)sc3c2)cc1OC,0.67
CCCC(=O)N(c1ccc2oc(=O)sc2c1)S(=O)(=O)c1cccs1,-1.1
O=C(NCc1ccco1)c1cc2n(n1)C(C(F)(F)F)CC(c1ccc3c(c1)OCO3)N2 (stereo unspecified),3.8*
Cc1nc2nc(C)c(Cc3ccccc3)c(=O)n2[nH]1,0.54
O=S(=O)(Oc1cc(Cl)cc(Cl)c1)c1cc(S(=O)(=O)Oc2cc(Cl)cc(Cl)c2)c(Cl)s1,2.4
CC1=C(C(=O)OC(C)C)C(c2cccc(OCc3ccccc3)c2)n2ncnc2N1 (stereo unspecified),0.32
CCOCCOC(=O)C1=C(C)NC2=C(C(=O)CCC2)C1c1coc2ccccc2c1=O (stereo unspecified),-0.71
O=C(Nc1ncc(Cc2ccc(F)cc2)s1)c1ccc(Br)cc1,4.1*
SMILES,Dicer inh
CCO/N=C(/N)c1[nH]ncc1Br,1.4
Clc1ccc(OCc2nc3c4c5c(sc4ncn3n2)CCCC5)cc1,1.2
C=CCSc1nnc2c(n1)OC(c1ccccc1OCC(=O)O)Nc1ccccc1-2 (stereo unspecified),-0.17
CCCN1CN=C(NS(=O)(=O)c2ccc(C)cc2)NC1,0.67
O=C1CC(c2cccc(Cl)c2)Cc2nc(N3CCN(Cc4ccccc4)CC3)ncc21 (stereo unspecified),0.99
CCOC(=O)c1cnc2ccc(Cl)cc2c1Nc1ccc(N(C)C)cc1,3.8*
CC1=CC(C)C2COC(c3ccc4c(c3)OCO4)C1C2C (stereo unspecified),4*
COc1cccc(-c2nc(-c3ccc(C)cc3)no2)c1OC,0.49
Cc1nnc(N2C(=O)C(=O)/C(=C(/O)c3ccc(F)cc3)C2c2ccc(Cl)cc2)s1 (stereo unspecified),2
CCn1c(C(O)c2ccc(N(C)C)cc2)nc2ccccc21 (stereo unspecified),2.5
CC1(C)CC(=O)C2=C(C1)OC1=C(C2)C(=O)CC(C)(C)C1,0.85
Cc1cc(NS(=O)(=O)c2ccc(NS(=O)(=O)c3ccc(F)cc3Cl)cc2)no1,1
CC(C)OC(=O)CSc1n[nH]c(=O)[nH]c1=O,4.3
O=C(NCc1ccc(S(=O)(=O)NCCN2CCOCC2)s1)c1ccccc1,-0.59
CC(C)(C)C(=O)NC(=S)Nc1cccc(C(F)(F)F)c1,-0.2
Cc1nn2c(=O)/c(=C/c3ccccc3Cl)sc2nc1=O,-0.34
COC(Cn1c(SCc2ccc(C)cc2)nnc1-c1ccccc1)OC,-0.76
Cc1sc(Nc2ccccc2)nc1-c1ccc(-c2ccccc2F)cc1,-1.2
Cc1ccc(C2SCC(=O)N2c2ccc3ccccc3c2)cc1 (stereo unspecified),-0.71
CN(C)/C=C1\C(=O)c2ccccc2N(Cc2c(F)cccc2Cl)S1(=O)=O,0.08
Cn1c(=O)c2[nH]c(N3CCC(C(=O)O)CC3)nc2n(C)c1=O,1.6
Cc1cc(C)c2c(n1)sc1c(=O)oc(C)nc12,4.9*
COc1ccc(OC)c(C2SCCN2S(=O)(=O)c2ccc(C)cc2)c1 (stereo unspecified),-0.82
c1ccc(-c2c(-c3ccccc3)n(Cc3ccco3)c3ncnc(NCCCn4ccnc4)c23)cc1,3.9*
COCCCNC(=S)Nc1ccc(F)cc1,-0.92
SMILES,Dicer inh
N#Cc1cccc2c(Oc3ccccc3)cc(C(F)(F)F)nc12,-1.1
CCOc1ccc(C2Nn3c(C)nnc3SC2C(=O)NCC2CCCO2)cc1 (stereo unspecified),3.4*
Cc1ccc(Cl)cc1NCN1C(=O)CNC1=S,13
Cc1nc(N2C(=O)c3oc4ccccc4c(=O)c3C2c2cccc(Br)c2)sc1C (stereo unspecified),-0.16
CCSc1nc2c(c(=O)[nH]1)C(c1ccc(Br)cc1)C1=C(CCCC1=O)N2 (stereo unspecified),0.31
NC(N)=NC(N)=Nc1ccc(Cl)cc1C(=O)c1ccccc1,-0.61
O=C(C1=NNCC1c1ccccc1)c1ccc2ccccc2c1 (stereo unspecified),4.3*
CCC(C)c1ccc(NCN2C(=O)c3ccccc3C2=O)cc1 (stereo unspecified),3.1*
COC(=O)c1sc(N2C(=O)c3oc4ccccc4c(=O)c3C2c2ccccc2F)nc1C (stereo unspecified),0.39
Cc1ccnc(SCn2c(=S)sc3ccccc32)n1,-3.7
COc1cc(C2C(C#N)=C(N)Oc3c2ccc2ccccc32)ccc1O (stereo unspecified),8.4
CC(C)(C)C(=O)Nc1ccc(Cl)cc1-c1noc(C(C)(C)C)n1,-0.24
Cc1cc(C)n(NC(=S)NCc2cccs2)c(=O)c1C#N,0.8
CCOC(=O)c1cc(Sc2n[nH]c(-c3ccccc3)n2)cc(C(=O)OCC)n1,-0.49
Cc1ccc(C(=O)/C=C/S/C=C/C(=O)c2ccc(C)cc2)cc1,-1.9
COc1cccc(OC)c1C(=O)Oc1ccc2c(=O)c(-c3ccccc3)coc2c1,-0.38
CC1CCN(C(=O)Cn2nnc3sc4c(c3c2=O)CCC(C)C4)CC1 (stereo unspecified),3*
Cn1nccc1NC(=O)Nc1cc(Cl)cc(Cl)c1,-0.4
COC(=O)C1=C(C)NC2=C(C(=O)c3ccccc32)C1c1ccc(-c2ccc(Cl)cc2)o1 (stereo unspecified),3.6*
COc1ccccc1OCc1nc(-c2ccc(Cl)cc2)no1,0.24
Cc1cc2n(n1)C(c1ccc(N(C)C)cc1)Nc1c(C)cccc1-2 (stereo unspecified),6*
Cc1ccc(-c2nc(N)sc2C)cc1,0.07
CCS(=O)(=O)Nc1c(C)n(C)n(-c2ccccc2)c1=O,1.7
CC(Sc1nc2ccccc2n1Cc1ccccc1)C(=O)O (stereo unspecified),0.76
COc1ccc(C(C)C)cc1S(=O)(=O)Nc1ccc(Cl)cn1,0.52
SMILES,Dicer inh
O=[N+]([O-])c1ccc(Sc2nc(-c3ccccc3)c(-c3ccccc3)[nH]2)cc1,0.46
COc1ccc(-c2noc(COc3ccc(Br)cc3)n2)cc1,4.1*
CCN(CC)CCNc1ncnc2c1sc1nc3c(cc12)COC(C)(C)C3,0.98
O=S(=O)(NCCCc1nc2ccccc2[nH]1)c1ccccc1,-1.3
Cn1c(Cc2ccccc2)nc2c(c1=O)C1(CCCCC1)Cc1ccccc1-2,-1.6
CCN(C(=S)Nc1ccc(OC)cc1)c1ccccc1,1.1
